In ChEMBL document CHEMBL1961873, “Compounds: GSK PKIS; Assays: Nanosyn kinase panel” (2012):
Values joined by “and” are separate entries in the source; they are usually repeats but may differ in a detail not shown here. Equal values may be shown once.

Experiments:
[1] = biological target: 5'-AMP-activated protein kinase catalytic subunit alpha-2 (Homo sapiens) (UniProt P54646); settings: at 1 µM
[2] = biological target: T1, NUAK family SNF1-like kinase 1 (Homo sapiens) (UniProt O60285); settings: at 0.1 µM
T1 sequence (whole entry): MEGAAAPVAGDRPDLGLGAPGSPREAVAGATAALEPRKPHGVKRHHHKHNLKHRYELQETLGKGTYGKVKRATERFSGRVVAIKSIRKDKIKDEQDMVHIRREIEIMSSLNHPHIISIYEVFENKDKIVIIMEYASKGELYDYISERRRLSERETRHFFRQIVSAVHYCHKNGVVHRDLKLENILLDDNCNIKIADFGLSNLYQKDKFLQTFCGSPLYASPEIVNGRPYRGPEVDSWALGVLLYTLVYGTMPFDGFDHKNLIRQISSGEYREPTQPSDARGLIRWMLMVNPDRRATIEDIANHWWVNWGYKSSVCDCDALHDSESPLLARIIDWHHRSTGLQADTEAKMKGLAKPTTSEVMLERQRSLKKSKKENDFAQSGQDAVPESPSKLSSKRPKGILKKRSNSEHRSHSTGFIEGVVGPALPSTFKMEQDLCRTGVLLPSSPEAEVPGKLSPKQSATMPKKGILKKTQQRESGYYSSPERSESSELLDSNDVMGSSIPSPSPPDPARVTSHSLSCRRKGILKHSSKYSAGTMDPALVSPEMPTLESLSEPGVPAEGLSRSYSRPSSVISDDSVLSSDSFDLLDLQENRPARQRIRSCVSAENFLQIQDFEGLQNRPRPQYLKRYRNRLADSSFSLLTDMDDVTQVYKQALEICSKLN

[3] = biological target: T1, NUAK family SNF1-like kinase 1 (Homo sapiens); settings: at 1 µM
[4] = biological target: T2, Serine/threonine-protein kinase BRSK1 (Homo sapiens) (UniProt Q8TDC3); settings: at 0.1 µM
T2 sequence (whole entry): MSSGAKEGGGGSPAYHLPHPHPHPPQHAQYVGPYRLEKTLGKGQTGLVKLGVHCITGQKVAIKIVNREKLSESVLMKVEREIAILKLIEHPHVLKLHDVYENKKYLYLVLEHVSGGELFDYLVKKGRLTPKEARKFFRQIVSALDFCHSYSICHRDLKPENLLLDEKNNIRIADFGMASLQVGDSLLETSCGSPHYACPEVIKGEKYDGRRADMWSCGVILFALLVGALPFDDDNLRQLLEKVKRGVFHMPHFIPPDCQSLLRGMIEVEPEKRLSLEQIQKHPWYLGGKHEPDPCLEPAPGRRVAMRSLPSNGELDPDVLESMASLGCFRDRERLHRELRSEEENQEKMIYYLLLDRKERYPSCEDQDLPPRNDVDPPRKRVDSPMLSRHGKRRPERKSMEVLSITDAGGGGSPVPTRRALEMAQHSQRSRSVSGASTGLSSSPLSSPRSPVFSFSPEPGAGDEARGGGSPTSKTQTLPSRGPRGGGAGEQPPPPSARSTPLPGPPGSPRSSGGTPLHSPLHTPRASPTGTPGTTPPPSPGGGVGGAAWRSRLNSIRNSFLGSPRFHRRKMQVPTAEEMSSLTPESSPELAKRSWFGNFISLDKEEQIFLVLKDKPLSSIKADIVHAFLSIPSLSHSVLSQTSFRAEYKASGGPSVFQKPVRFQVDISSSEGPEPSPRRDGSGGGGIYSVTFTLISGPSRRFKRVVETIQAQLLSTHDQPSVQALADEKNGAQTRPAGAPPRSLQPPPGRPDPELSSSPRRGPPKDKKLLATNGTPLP

[5] = biological target: T2, Serine/threonine-protein kinase BRSK1 (Homo sapiens); settings: at 1 µM
[6] = biological target: T3, Serine/threonine-protein kinase BRSK2 (Homo sapiens) (UniProt Q8IWQ3); settings: at 0.1 µM
T3 sequence (whole entry): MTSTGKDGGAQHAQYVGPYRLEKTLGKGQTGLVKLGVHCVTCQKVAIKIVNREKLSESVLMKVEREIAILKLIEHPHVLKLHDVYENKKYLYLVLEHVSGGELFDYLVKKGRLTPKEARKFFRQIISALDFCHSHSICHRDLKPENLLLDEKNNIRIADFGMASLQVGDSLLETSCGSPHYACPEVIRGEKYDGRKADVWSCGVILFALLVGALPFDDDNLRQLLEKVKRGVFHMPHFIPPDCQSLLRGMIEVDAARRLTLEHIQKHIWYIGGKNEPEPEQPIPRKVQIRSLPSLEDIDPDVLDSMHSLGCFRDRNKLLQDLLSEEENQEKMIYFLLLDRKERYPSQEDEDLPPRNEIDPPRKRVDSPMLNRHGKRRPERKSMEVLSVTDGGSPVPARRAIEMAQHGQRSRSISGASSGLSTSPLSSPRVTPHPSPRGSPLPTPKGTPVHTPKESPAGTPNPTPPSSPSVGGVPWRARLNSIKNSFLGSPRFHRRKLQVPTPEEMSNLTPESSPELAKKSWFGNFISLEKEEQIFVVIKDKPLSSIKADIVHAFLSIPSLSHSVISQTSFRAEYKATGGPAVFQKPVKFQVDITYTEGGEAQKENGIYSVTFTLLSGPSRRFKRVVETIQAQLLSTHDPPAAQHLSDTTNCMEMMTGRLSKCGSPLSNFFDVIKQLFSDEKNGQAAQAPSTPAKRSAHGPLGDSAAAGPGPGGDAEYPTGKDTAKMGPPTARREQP

[7] = biological target: T3, Serine/threonine-protein kinase BRSK2 (Homo sapiens); settings: at 1 µM
[8] = biological target: Calcium/calmodulin-dependent protein kinase type 1D (Homo sapiens) (UniProt Q8IU85); settings: at 0.1 µM
Sequence of Calcium/calmodulin-dependent protein kinase type 1D (Homo sapiens) (Q8IU85 whole entry, looked up): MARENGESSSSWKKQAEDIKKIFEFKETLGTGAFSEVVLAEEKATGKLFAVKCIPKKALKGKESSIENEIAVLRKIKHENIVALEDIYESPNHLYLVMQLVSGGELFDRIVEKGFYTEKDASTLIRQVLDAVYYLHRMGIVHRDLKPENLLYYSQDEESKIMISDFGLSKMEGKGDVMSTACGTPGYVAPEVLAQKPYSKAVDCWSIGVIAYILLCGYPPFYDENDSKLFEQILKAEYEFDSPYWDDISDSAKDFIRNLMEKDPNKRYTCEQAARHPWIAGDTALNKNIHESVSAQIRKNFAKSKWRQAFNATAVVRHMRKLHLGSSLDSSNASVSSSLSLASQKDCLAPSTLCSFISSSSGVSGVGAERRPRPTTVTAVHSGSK

[9] = biological target: Calcium/calmodulin-dependent protein kinase type 1D (Homo sapiens) (UniProt Q8IU85); settings: at 1 µM
[10] = biological target: Calcium/calmodulin-dependent protein kinase type II subunit alpha (Homo sapiens) (UniProt Q9UQM7); settings: at 0.1 µM
Sequence of Calcium/calmodulin-dependent protein kinase type II subunit alpha (Homo sapiens) (Q9UQM7 whole entry): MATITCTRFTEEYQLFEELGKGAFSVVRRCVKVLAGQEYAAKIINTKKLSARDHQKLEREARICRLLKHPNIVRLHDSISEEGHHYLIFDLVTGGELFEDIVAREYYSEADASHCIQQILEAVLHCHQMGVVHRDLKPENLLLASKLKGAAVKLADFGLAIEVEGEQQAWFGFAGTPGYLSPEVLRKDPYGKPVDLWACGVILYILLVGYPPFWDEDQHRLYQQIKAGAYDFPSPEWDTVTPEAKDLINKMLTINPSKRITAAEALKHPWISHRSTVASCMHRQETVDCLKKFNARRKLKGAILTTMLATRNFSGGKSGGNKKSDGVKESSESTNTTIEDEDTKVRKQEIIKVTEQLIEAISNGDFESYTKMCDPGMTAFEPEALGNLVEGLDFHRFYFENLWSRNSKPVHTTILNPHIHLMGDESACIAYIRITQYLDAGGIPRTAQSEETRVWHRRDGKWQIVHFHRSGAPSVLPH

[11] = biological target: Calcium/calmodulin-dependent protein kinase type II subunit alpha (Homo sapiens) (UniProt Q9UQM7); settings: at 1 µM
[12] = biological target: Calcium/calmodulin-dependent protein kinase type II subunit delta (Homo sapiens) (UniProt Q13557); settings: at 0.1 µM
Sequence of Calcium/calmodulin-dependent protein kinase type II subunit delta (Homo sapiens) (Q13557 whole entry): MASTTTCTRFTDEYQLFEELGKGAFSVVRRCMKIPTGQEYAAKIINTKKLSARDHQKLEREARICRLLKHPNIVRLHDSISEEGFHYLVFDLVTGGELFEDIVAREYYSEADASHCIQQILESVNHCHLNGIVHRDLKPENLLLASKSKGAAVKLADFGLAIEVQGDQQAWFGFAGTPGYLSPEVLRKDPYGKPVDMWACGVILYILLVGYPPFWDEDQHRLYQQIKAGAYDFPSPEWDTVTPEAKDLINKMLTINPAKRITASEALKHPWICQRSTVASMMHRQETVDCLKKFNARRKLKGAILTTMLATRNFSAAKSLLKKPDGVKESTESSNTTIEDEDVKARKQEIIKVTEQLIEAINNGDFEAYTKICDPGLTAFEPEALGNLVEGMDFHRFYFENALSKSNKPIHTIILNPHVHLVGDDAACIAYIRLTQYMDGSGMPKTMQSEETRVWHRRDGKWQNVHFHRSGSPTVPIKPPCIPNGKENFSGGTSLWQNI

[13] = biological target: Calcium/calmodulin-dependent protein kinase type II subunit delta (Homo sapiens) (UniProt Q13557); settings: at 1 µM
[14] = biological target: T4, Calcium/calmodulin-dependent protein kinase type IV (Homo sapiens) (UniProt Q16566); settings: at 0.1 µM
T4 sequence (whole entry): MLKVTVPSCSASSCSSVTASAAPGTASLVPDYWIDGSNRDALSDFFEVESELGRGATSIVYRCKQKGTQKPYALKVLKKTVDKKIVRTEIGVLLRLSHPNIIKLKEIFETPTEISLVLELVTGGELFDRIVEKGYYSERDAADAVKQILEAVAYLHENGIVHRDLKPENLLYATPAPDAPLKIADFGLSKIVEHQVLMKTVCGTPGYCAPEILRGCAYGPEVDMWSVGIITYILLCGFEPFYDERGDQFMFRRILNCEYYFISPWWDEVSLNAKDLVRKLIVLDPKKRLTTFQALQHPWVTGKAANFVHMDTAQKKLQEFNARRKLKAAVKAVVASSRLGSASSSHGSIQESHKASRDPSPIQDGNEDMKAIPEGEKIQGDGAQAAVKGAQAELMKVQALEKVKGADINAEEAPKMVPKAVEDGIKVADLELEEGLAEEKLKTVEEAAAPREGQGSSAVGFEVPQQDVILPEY

[15] = biological target: T4, Calcium/calmodulin-dependent protein kinase type IV (Homo sapiens); settings: at 1 µM
[16] = biological target: T5, Serine/threonine-protein kinase Chk1 (Homo sapiens) (UniProt O14757); settings: at 0.1 µM
T5 sequence (whole entry): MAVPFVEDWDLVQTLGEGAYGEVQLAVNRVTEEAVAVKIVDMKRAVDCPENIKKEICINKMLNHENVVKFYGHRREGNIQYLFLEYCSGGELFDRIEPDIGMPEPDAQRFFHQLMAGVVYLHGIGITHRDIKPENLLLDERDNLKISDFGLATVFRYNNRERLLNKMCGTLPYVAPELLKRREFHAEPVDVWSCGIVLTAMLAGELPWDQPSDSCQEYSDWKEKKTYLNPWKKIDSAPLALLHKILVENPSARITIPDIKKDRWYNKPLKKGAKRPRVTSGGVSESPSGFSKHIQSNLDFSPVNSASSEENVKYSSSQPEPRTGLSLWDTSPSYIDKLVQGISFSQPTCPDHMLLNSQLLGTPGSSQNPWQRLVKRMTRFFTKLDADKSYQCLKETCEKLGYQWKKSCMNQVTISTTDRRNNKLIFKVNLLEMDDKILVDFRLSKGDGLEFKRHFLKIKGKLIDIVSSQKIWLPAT

[17] = biological target: T5, Serine/threonine-protein kinase Chk1 (Homo sapiens); settings: at 1 µM
[18] = biological target: Serine/threonine-protein kinase Chk2 (Homo sapiens) (UniProt O96017); settings: at 0.1 µM
Sequence of Serine/threonine-protein kinase Chk2 (Homo sapiens) (O96017 whole entry): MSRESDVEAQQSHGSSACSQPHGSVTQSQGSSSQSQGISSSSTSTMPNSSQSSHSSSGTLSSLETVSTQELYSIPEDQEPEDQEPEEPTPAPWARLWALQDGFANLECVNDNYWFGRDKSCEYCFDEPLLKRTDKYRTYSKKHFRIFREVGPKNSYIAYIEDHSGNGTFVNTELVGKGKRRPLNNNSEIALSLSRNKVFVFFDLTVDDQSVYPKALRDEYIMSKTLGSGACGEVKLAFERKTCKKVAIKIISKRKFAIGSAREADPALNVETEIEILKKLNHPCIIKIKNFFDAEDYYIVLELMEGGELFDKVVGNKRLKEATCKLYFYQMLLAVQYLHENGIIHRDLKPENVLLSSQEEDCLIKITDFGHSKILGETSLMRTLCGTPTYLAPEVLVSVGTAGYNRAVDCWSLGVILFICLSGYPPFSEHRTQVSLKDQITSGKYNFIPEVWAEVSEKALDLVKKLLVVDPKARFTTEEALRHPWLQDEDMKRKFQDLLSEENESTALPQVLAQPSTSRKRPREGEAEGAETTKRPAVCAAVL

[19] = biological target: Serine/threonine-protein kinase Chk2 (Homo sapiens) (UniProt O96017); settings: at 1 µM
[20] = biological target: Death-associated protein kinase 1 (Homo sapiens) (UniProt P53355); settings: at 0.1 µM;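 also: reported figure is the mean inhibition of DAPK1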
Sequence of Death-associated protein kinase 1 (Homo sapiens) (P53355 whole entry, looked up): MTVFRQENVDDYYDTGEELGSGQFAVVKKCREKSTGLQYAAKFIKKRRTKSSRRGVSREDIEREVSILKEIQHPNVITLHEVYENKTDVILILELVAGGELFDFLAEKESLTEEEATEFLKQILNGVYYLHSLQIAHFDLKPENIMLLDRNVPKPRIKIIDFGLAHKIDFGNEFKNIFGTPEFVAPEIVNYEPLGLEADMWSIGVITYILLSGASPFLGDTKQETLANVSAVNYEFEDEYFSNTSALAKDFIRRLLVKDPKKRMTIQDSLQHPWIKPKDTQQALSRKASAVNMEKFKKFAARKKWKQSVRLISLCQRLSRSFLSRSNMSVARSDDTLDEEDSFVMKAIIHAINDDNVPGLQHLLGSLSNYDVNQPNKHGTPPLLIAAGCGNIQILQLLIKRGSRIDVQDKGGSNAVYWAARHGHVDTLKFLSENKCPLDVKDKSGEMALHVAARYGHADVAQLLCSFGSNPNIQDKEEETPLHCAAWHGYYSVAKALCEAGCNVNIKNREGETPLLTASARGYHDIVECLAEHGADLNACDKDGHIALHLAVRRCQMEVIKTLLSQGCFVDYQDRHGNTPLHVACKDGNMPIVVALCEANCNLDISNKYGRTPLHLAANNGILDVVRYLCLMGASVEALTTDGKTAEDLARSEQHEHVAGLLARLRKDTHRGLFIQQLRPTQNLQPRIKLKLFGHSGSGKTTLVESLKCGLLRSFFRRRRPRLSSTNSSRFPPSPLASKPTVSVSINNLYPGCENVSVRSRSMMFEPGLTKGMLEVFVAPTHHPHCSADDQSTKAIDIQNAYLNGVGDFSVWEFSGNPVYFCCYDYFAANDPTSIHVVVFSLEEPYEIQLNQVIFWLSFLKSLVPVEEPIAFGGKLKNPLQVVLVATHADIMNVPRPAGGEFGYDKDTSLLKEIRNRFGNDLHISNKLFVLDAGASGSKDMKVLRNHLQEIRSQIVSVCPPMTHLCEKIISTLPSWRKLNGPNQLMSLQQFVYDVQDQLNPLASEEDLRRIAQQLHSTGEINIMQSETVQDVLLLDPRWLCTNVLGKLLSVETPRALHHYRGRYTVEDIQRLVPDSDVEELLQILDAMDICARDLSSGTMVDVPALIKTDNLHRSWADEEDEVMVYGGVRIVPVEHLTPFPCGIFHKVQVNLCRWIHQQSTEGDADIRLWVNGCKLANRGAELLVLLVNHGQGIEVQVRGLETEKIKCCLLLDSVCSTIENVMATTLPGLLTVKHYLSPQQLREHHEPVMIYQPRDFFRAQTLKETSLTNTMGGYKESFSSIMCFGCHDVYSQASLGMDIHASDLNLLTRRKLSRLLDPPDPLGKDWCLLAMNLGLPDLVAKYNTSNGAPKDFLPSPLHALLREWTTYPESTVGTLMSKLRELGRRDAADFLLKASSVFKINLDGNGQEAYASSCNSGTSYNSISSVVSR

Sequence of 5'-AMP-activated protein kinase catalytic subunit alpha-2 (Homo sapiens) (P54646 whole entry, looked up): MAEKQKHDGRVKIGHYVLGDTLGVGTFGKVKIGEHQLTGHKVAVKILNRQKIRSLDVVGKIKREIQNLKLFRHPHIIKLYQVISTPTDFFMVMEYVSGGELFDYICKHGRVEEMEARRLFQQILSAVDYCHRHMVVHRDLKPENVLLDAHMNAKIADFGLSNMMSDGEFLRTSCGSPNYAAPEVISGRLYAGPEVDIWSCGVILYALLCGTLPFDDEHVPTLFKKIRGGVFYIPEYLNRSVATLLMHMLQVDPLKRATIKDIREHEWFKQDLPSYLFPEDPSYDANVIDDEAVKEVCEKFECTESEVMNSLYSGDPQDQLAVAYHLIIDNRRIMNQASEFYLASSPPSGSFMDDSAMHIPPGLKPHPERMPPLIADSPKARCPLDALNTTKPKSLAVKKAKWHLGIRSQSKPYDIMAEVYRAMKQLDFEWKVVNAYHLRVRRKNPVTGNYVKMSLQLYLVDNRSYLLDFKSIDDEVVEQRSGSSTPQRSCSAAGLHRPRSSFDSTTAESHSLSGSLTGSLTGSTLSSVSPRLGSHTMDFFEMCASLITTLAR

Row | Compound | inhibition [1] | inhibition [2] | inhibition [3] | inhibition [4] | inhibition [5] | inhibition [6] | inhibition [7] | inhibition [8] | inhibition [9] | inhibition [10] | inhibition [11] | inhibition [12] | inhibition [13] | inhibition [14] | inhibition [15] | inhibition [16] | inhibition [17] | inhibition [18] | inhibition [19] | inhibition [20]
1 | CCCNc1cccc(-n2ncc3c(N/N=C/c4ccncc4)ncnc32)c1 | 2.07% | 5.36% | 36.3% | 2.58% | 24.7% | 4.13% | 29% | 0.76% | 1.66% | 1.4% | 3.36% | 1.11% | 1.17% | -2.8% | -3.1% | -4.03% | -5.65% | -4.06% | 0.34% | -6.43%
2 | O=C(O[C@H]1CN[C@H](C#Cc2cc3ncnc(Nc4ccc5c(cnn5Cc5ccccc5)c4)c3s2)C1)N1CCOCC1 | 3.11% | 3.37% | 4.34% | 0.74% | 2.54% | 1.3% | 3.58% | 0.26% | 1.04% | -0.77% | -1.88% | 0.73% | 0.8% | 0.67% | -0.25% | 0.36% | -0.07% | -1.25% | 0.86% | -0.35%
3 | COc1cc2c(cc1Nc1nc(Nc3cccc(F)c3C(N)=O)c3cc[nH]c3n1)N(C(=O)CN1CCN(C(C)C)CC1)CC2 | 3.18% | 1.37% | 5.31% | 2.82% | -1.3% | -0.84% | -0.2% | 1.29% | 7.02% | 2.3% | 8.11% | 2.82% | 7.41% | 2.31% | 7.37% | -0.51% | 4.94% | 6.05% | 29.8% | 2.3%
4 | COc1cccc(Nc2nccc(-c3cnn4ncccc34)n2)c1 | 7.99% | 52.8% | 71% | 0.63% | 6.67% | 0.75% | 10.4% | -0.48% | 4.71% | 4.77% | 13.8% | 6.9% | 35.4% | -0.56% | -1.54% | -2.67% | 3.93% | 1.92% | 11.2% | -0.58%
5 | CS(=O)(=O)CCNCc1ccoc1-c1ccc2ncnc(Nc3ccc(OCc4ccccc4)cc3)c2c1 | 1.14% | 2.3% | 2.12% | -0.34% | -0.87% | 0.28% | 1.27% | -0.18% | -0.02% | -0.63% | 0.09% | 0.18% | -0.44% | -0.43% | -1.35% | 0.86% | -2.73% | 1.56% | 8.55% | -0.21%
6 | Nc1nccc(-c2c(-c3ccc(F)cc3)ncn2C2CCNCC2)n1 | -2.2% and 1.34% | 3.5% and 3.71% | 8.02% and 2.99% | 1.03% and 0.08% | 5.8% and 0.48% | 1.95% and 0.03% | 7.44% and 0.24% | -0.73% and -0.33% | 0.76% and -0.11% | -5.11% and -1.58% | -5.1% and -1.06% | -3.9% and -0.18% | 1.49% and 0.43% | 0% and 0.8% | -2.13% and 0% | -2.55% and 0.68% | -3.32% and -2.24% | -2.81% and -0.53% | -2.65% and -0.65% | -2.18% and -0.72%
7 | CS(=O)(=O)CCNCc1ccc(-c2ccc3ncnc(Nc4ccc(OCc5ccccc5)cc4)c3c2)o1 | 4.61% | -0.27% | 1.06% | 1.11% | 1.23% | 2.82% | 4.33% | 0.33% | 1.27% | 2.27% | -1% | 2.72% | 1.68% | 2.07% | -0.36% | -1.5% | 0.28% | 3.41% | 12.9% | 3.08%
8 | OCCCNc1nccc(-c2c(-c3ccc(F)cc3)nn3cc(C(F)(F)F)ccc23)n1 | 3.17% | 0.07% | 3.25% | 1.56% | 3.4% | 1.44% | 3.37% | -0.48% | 3.05% | 2.38% | 3.74% | 2.44% | 6.94% | 0.82% | 1.44% | -0.5% | -1.18% | 2.3% | 2.83% | -0.68%
9 | O=C(O[C@H]1CN[C@H](C#Cc2cc3ncnc(Nc4ccc5c(ccn5Cc5cc(F)ccc5F)c4)c3s2)C1)N1CCOCC1 | 3.87% | 1.19% | 1.94% | 1.2% | 0.38% | 1.23% | 0.73% | 0.69% | 2.19% | 2.78% | 3.57% | 4.06% | 3.62% | 0.33% | 1.34% | -1.01% | -1.69% | -0.02% | 6.4% | -3.56%
